A selection: hits, their analogues and other compounds. The true share with any hit is near 1.4%.
GLD-1 TGE inh = GLD-1-TGE RNA interaction inhibition (C. elegans) | purified GLD-1 + fluorescein TGE RNA, fluorescence polarization | inhibition, % at 5.96 µM | hit rate 0.44% among 320,000 | AID 2280 | Q17339;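 active = percent inhibition above a per-plate cutoff, the plate mean of test compounds plus 3 SD, cut at about 30% in these data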;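 note: 0% = DMSO wells with GLD-1 and probe and 100% = wells lacking GLD-1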
eLon inh = inhibitors of E. coli Lon protease; inhibition, % at 7.94 µM; hit rate 0.42% among 360,000; AID 602123; P0A9M0; purified E. coli Lon protease, fluorescence polarization; in the data active = inhibition above about 13%, passing the limit was not always enough;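 note: 0% = enzyme with probe and DMSO and 100% = no enzyme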
Target sequence (P0A9M0 whole entry, looked up): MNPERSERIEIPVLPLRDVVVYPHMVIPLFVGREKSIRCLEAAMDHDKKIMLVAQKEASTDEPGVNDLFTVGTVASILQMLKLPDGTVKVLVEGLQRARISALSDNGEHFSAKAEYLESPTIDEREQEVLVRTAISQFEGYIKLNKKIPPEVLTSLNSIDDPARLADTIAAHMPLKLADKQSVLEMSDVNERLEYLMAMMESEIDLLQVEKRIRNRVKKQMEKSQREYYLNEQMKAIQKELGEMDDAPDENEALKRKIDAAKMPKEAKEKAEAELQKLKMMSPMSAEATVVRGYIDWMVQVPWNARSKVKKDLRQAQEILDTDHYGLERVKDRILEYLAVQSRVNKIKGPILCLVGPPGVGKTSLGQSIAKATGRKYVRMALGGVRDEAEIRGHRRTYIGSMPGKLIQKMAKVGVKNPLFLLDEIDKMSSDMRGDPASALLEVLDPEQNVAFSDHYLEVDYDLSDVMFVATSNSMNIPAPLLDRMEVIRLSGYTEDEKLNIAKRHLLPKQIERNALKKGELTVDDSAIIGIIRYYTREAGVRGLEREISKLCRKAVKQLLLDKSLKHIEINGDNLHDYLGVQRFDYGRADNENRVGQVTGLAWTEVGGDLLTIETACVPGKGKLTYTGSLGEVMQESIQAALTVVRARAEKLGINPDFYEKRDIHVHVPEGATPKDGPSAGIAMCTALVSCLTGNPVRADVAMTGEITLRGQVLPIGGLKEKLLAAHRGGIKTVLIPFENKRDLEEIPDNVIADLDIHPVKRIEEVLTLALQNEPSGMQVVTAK
MEX-5 binding = C. elegans MEX-5 TCR-2 RNA binding activity | hit rate 0.38% among 300,000 | Q9XUB2 | MEX-5/FITC-TCR2 RNA binding, fluorescence polarization; hits give low values | activity score (negative = inhibition of binding), % at 10 µM;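 active = inhibition past about -25% in most replicates, and total fluorescence under double the plate's negative control median, limit read from the data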;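 note: 0% = DMSO and -100% = 5 µM competing unlabeled TCR2 RNA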
EBV gp42 inh = inhibitors of Epstein-Barr virus glycoprotein 42 | inhibition, % (tested at 21.74 µM) | hit rate 0.42% among 220,000 | Q1HVG2 | AID 1085 | Fluorescence polarization binding assay, mP read-out; in the data active = inhibition above about 50%
BCLXL inh = inhibitors of human Bcl-xL. GST-Bcl-xL / FITC-Bim BH3 peptide fluorescence polarization. hit rate 0.7% among 320,000. AID 2129. inhibition, % at 10.9 µM. Q07817;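 active = inhibition above the mean of all tested compounds plus 3 SD, cutoff set per campaign, cut at about 30% in these data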;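 note: 0% = DMSO wells and 100% = unlabeled Bim-BH3 peptide competitor; inhibitors lower millipolarization by displacing the labeled peptide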
MCL1-BIM inh = disrupts human MCL1 binding to BIM-BH3 peptide; Q07820; GST-MCL1 / FITC-Bim-BH3 fluorescence polarization; inhibition, % at 10.9 µM; hit rate 0.68% among 320,000;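 active = inhibition above the mean inhibition of all tested compounds plus 3 SD, set per campaign, cut at about 40% in these data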;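 note: 0% = DMSO wells and 100% = unlabeled Bim-BH3 peptide control; higher means more loss of mP so more displacement of Bim peptide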
GLD1 RNA confirm = confirmation of C. elegans GLD-1 TGE RNA binding inhibitors. GLD-1/FL-TGE RNA fluorescence polarization, biochemical. hit rate 10% among 550. AID 2459. inhibition, % at 5.96 µM. shares compounds with GLD-1 TGE inh;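 active = average inhibition across triplicates above the hit cutoff set in the primary screen, cut at about 32% in these data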;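 note: 0% = GLD-1 with RNA probe and DMSO and 100% = wells lacking GLD-1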
Starred values were filed as active, the others as inactive; . = no result shown.

SMILES	GLD-1 TGE inh	eLon inh	MEX-5 binding	EBV gp42 inh	BCLXL inh	MCL1-BIM inh	GLD1 RNA confirm
CC(C)OCCCNC(=O)c1ccc(Br)cc1	-1.2	6.1	-0.1	4.2	2.4	4.2	.
Cc1cccc(OCCNc2ccc([N+](=O)[O-])cn2)c1	32.5*	-1.2	-1.1	-10.6	1.9	-4.2	5.4
COc1ccc(CNC(=O)CC[C@H]2O[C@@H](n3cnc4c(NC(=O)c5ccccc5)ncnc43)[C@H](O)[C@@H]2O)cc1	.	1.9	.	.	.	.	.
CCS(=O)(=O)NC(=O)C1(C)CCN1C(=O)Cc1ccc(Cl)cc1Cl (centres undefined)	.	-4.3	.	.	.	.	.
CCOC(=O)c1cc2c(ccn2C)n1CC(=O)N(Cc1ccccc1)c1ccccc1	35.7*	7.8	1.1	7.5	5.8	1.8	55.5*
CC1(C)Oc2ccc3ccc(=O)oc3c2CC1O (centres undefined)	-3.1	4.9	-1.6	.	-1.6	-6.5	.
COc1cc(C(O)c2nc(-c3cccc4cccnc34)cs2)ccc1F (centres undefined)	.	8.7	.	.	.	.	.
Cc1ccccc1C(=O)OCn1nnc2ccccc2c1=O	4.2	1.3	0.1	3.0	1.0	3.2	.
CSC1=NC(C)(C)CC2(C)Nc3ccccc3N12 (centres undefined)	46.8*	9.7	-0.1	-5.8	15.4	5.8	0.1
CCOc1ccc2[nH]c(=O)c(CN(Cc3cccs3)Cc3nnnn3C(C)(C)CC)cc2c1	109.3*	-9.4	0.5	-3.9	6.9	3.7	-4.5
OC1(c2ccc(Cl)c(Cl)c2)C[n+]2ccccc2N1Cc1ccccc1 (centres undefined)	0.2	0.8	2.4	-2.3	-1.4	1.4	.
Nc1c(C(=O)OCC(=O)Nc2cccc([N+](=O)[O-])c2)[nH]c(=O)[nH]c1=O	33.2*	14.1	.	.	.	.	13.9
Cc1cc(C(=O)Nc2ccc(F)cc2C)n(-c2ccccc2)n1	1.4	4.2	-0.1	-5.0	1.6	-8.9	.
Cc1ccccc1CNC(=O)Cn1cnc(S(=O)(=O)N2CCCC2)c1	2.2	-1.1	0.1	.	1.3	4.5	.
C=CCN1CN(S(=O)(=O)c2cccc(Cl)c2)c2nc3ccccc3nc21	45.1*	-11.1	-9.9	.	34.4*	30.0	-0.3
CCC(C)Nc1nc(OCC(F)(F)F)nc(OCC(F)(F)F)n1 (centres undefined)	2.6	2.4	-0.5	2.9	2.2	-0.3	.
CCOc1ccccc1CNC(=O)Cn1ccc2cc(S(=O)(=O)N3CCCC3)ccc21	4.2	-5.6	-1.8	.	1.1	-1.1	.
Cc1noc(C)c1-c1ccc(C(=O)NC2CCCCC2)c2occc12	.	-5.2	.	.	.	.	.
CCCNC(=O)c1onc(CSc2ccc(Cl)cc2)c1C(=O)NCCC(C)C	44.2*	4.7	2.2	.	8.2	10.5	-6.0
COc1ccc(C2C=C(c3ccccc3)Nc3nnnn32)cc1 (centres undefined)	4.5	3.5	-6.7	-15.8	13.6	8.1	.
CC(=O)Nc1ccnn1C1CCN(C(=O)c2cccc(C)c2C)CC1	1.7	-0.7	2.7	.	5.4	1.5	.
Fc1ccc(Br)cc1C1C=C(c2cccnc2)Nc2ncnn21 (centres undefined)	34.1*	14.4	-1.2	8.8	36.8*	38.3	1.7
Cc1ccc[n+](-c2nc([O-])sc2/C=N/Nc2ccc([N+](=O)[O-])cc2)c1	39.0*	19.1	-12.0	33.3	41.6*	40.3*	39.2*
CCCCC(=O)Nc1ccc(NCc2ccc(C)s2)cc1	38.4*	-9.2	-1.7	.	1.0	-6.2	3.7
CC1(C)CC(=O)C2=C(C1)Nc1cc(Cl)ccc1S2	35.1*	14.3	-4.9	15.8	33.9*	20.4	5.2
SMILES	GLD-1 TGE inh	eLon inh	MEX-5 binding	EBV gp42 inh	BCLXL inh	MCL1-BIM inh	GLD1 RNA confirm
O=C(CN1CCN(C(=O)c2cccc(S(=O)(=O)N3CCCC3)c2)CC1)Nc1cccc(F)c1	.	4.8	.	.	.	.	.
O=C(NC(=S)Nc1ccc(N2CCOCC2)cc1)c1ccco1	-1.8	2.4	-0.5	4.6	9.3	12.2	.
CCCc1[nH]nc2c1C1(CCN(C(=O)OCc3ccccc3)CC1)C(C#N)=C(N)O2	-4.4	-3.2	1.8	4.2	1.7	5.5	.
CCOC(=O)CC1=C(C(=O)OCC)C(c2cccnc2)C(C#N)=C(N)O1 (centres undefined)	6.9	4.8	-3.7	-8.5	10.5	17.0	.
CCOc1ccc2ccccc2c1/C=N/NC(=O)CNC(=O)Cc1ccccc1	2.4	3.7	-0.7	-7.5	-4.2	-13.0	.
CC1(C)CC(=O)C/C(=N/NC(=O)COc2ccc3ccccc3c2Br)C1	31.1*	4.2	-4.8	.	5.1	13.6	0.8
COC(=O)c1c(C(=O)OC)c2cccc3cc(-c4ccccc4)c4ccc1c4n32	30.9*	3.8	-0.3	25.0	24.6	33.4	15.5
CCn1c(C)nc2cc(C(=O)N3N=C(CCOC)CC3(O)C(F)(F)F)ccc21 (centres undefined)	-4.1	13.6	0.7	0.3	-3.8	-1.0	.
CCCCCCOc1ccc(C(=O)O)cc1C#N	40.3*	-2.6	1.2	6.4	3.2	9.0	-2.8
CN1CCN(CP(=O)(N2CCOCC2)N2CCOCC2)CC1	43.0*	-2.8	-0.9	-19.7	1.3	5.1	-0.3
CCC1=NN2C(=N)/C(=C/c3c(C)nn(-c4ccccc4)c3Cl)C(=O)N=C2S1	2.9	2.4	4.2	1.3	-7.2	-3.2	.
COC(=O)c1cc2c(-c3ccccc3)cc3ccccn3c-2c1C(=O)OC	31.5*	7.0	-1.9	61.1*	35.8*	47.5*	12.4
C#CCN(C[C@H]1[C@H](OC(=O)NC2CCCC2)[C@H](OC(=O)NC2CCCC2)C[C@@H](C(=O)OC)[C@H]1C(=O)OC)S(=O)(=O)c1ccc(C)cc1	.	1.8	.	.	.	.	.
CCNC(=O)CC1SC(=Nc2ccc(C)c([N+](=O)[O-])c2)N(C)C1=O (centres undefined)	31.2*	-8.3	-3.6	.	5.5	-0.5	0.6
COc1ccc(/C=C(\CC(=O)O)c2nc3ccccc3s2)cc1O	55.0*	4.6	2.1	7.2	7.0	-0.2	39.1*
Cc1ccc(C2C=C(c3ccccc3)Nc3ncnn32)cc1 (centres undefined)	32.6*	9.3	2.0	.	24.1	23.0	0.8
O=c1oc2ccc3ccccc3c2cc1-c1nnc(-c2ccccc2)o1	-4.4	-3.9	-2.9	-14.3	6.2	3.2	.
CC(NC(=O)Nc1ccccc1F)C(C)(C)C (centres undefined)	-11.0	5.4	-0.7	-2.3	3.3	7.5	.
COc1cc(/C=c2\sc3nc(-c4ccncc4)nn3c2=O)ccc1OC(C)=O	.	.	.	36.8	.	.	.

Screening data deposited in PubChem BioAssay by several laboratories.
